{"source": "the supplement of paper PMC6555819"}
{"system": "RXRa homodimer (NR concentration 180 nM)", "test": "PBM binding z-score (relative to random genomic background probes); higher = stronger binding; sequences stand for … in GC…GCGATTGACAGCGTAGAATGAAGG", "how_it_was_run": "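The probes on custom Agilent 4×180K protein-binding microarrays were double-stranded, with 34-nt variable regions bearing direct-repeat seeds, single-nucleotide variants, half-site ablations and random human genomic background sequences. Incubation lasted 1 h with ligand-free nuclear receptor dimers in PBS pH 7.4, 2% milk, 0.02% Triton X-100, 1 mM DTT, 0.2 mg/mL BSA and 0.4 mg/ml salmon testes DNA. Antibodies against each partner (one per run) detected bound dimers, and fluorescence scans were regression-normalized. Binding z-scores take the random background probes as reference.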"}
{"sequence": "CCTAACAGGCCAATCTGGGTCACTCAAGGCTTGA", "PBM binding z-score": 0.758}
{"sequence": "CTCGAAAGGTCGTGCTCAGGTGAGTTTACCAAAC", "PBM binding z-score": 5.17}
{"sequence": "CCAACTGGGGCAAGGTTACCATAACGCACAGCCA", "PBM binding z-score": 1.13}
{"sequence": "TCTATTAGTTTATTAGGGCAACCGAAACAGCGGA", "PBM binding z-score": 0.82}
{"sequence": "GCGACTGGGGCCTCAGCAGGTTACCATAACTTAA", "PBM binding z-score": -0.182}
{"sequence": "TCGAGTACGTTAGGGGCATTCAGAATGGCGTCGA", "PBM binding z-score": 0.3}
{"sequence": "CGTCCAAGGTCATAGGAGGTCGGTGAAGACAGAT", "PBM binding z-score": 6.13}
{"sequence": "AGTCAAAGTTCATCTAGGTACCGTAAGATATGCT", "PBM binding z-score": 4.36}
{"sequence": "CGTCAAAGTTCAACTAGGGTAACGTAAAGCACGC", "PBM binding z-score": 5.44}
{"sequence": "TCGAGTAGCTTAGTCGGGGCATTCAGCCAACATA", "PBM binding z-score": -0.559}
{"sequence": "GCATATAGGTGATACAAGGTGAAAGTCCGATTGT", "PBM binding z-score": 0.856}
{"sequence": "CCTACTGGGCCATCAGGTCATAGATATCAACGTT", "PBM binding z-score": 1.28}
{"sequence": "ATCTCTAGGTAACCAAGTTCCGTGAATGCCGAAC", "PBM binding z-score": 0.217}
{"sequence": "CCTAGCAGGCCAATCAGGGTCACTCAAGGCTTGA", "PBM binding z-score": 3.31}
{"sequence": "ATCTCTAGGTAACCCAGTTCAGTGAATGCCGAAC", "PBM binding z-score": 0.828}
{"sequence": "CAAACTAGGTCACAGAGGTCAAAGCCCGTGCGTA", "PBM binding z-score": 7.75}
{"sequence": "CAAACTAGGTCACGACAGGTCAAAGTCGAATGAC", "PBM binding z-score": 6.08}
{"sequence": "CCTGCTAGGTCAATAGTCAGCTAAAGCAGCTCGC", "PBM binding z-score": 1.42}
{"sequence": "GGAAGGAGGGCAAAGTTGATAGCATCTGTCGACG", "PBM binding z-score": 1.89}
{"sequence": "TCATATAGGTACAGGTGAAAGTCGAACGATATGA", "PBM binding z-score": 1.07}
{"sequence": "CGAACGAGGGCATCAGTTGATAGCAAATGCCGAT", "PBM binding z-score": 0.686}
{"sequence": "AGAACGAGGGCAATGAGTTAATAGCACGGGTGGC", "PBM binding z-score": 0.7}
{"sequence": "CAAACTAGGTCAAGGTCAAGGTCGGTTTGTGCCA", "PBM binding z-score": 6.62}
{"sequence": "CGTCAAAGTTCAAGATAACGTAACAGAAAGCAGC", "PBM binding z-score": 4.34}
{"sequence": "CCTAGTTGGTCAAGGTCACACAAGCTATAGGTAC", "PBM binding z-score": 4.88}
{"sequence": "GCAGGCAGGTGAAACGCAGGTAACTCAGGGTGGC", "PBM binding z-score": 0.329}
{"sequence": "CGAACTAGGTTATTGACAGGACAGTGAATAGTAA", "PBM binding z-score": 0.57}
{"sequence": "CGAACTAGGTCATTGACAGGACACTGAATAGTAA", "PBM binding z-score": 2.46}
{"sequence": "CGTCAAGGTTCAACTAAGGTAACGTAAAGCACGC", "PBM binding z-score": 3.53}
{"sequence": "CTCGAAAGGTCGGTCGAGGTGAGTATACGGATAA", "PBM binding z-score": 2.47}
{"sequence": "TCAGACAGATGAAGGTAACTCAGGTACGCAGTCG", "PBM binding z-score": 0.965}
{"sequence": "CGAACGAGGGCATGAGTTAATAGCAAATGCCGAT", "PBM binding z-score": 0.895}
{"sequence": "GCTTGTAGATCAGGGTTAAGAAAGACTAAGCTAA", "PBM binding z-score": 0.823}
{"sequence": "AATAGCAGGCCAAGTTTGGGTCACTCAAACAAAG", "PBM binding z-score": 0.964}
{"sequence": "GCGACTGGGGCATCAGCATGTTACCATAACTTAA", "PBM binding z-score": 0.217}
{"sequence": "CGTCCAAGGTTAGCAGGTCAGTGAAAGCGACGTG", "PBM binding z-score": 2.04}
{"sequence": "ATCTCTAGGTAAGACTAAGTTCAGTGAAGAACGC", "PBM binding z-score": 0.46}
{"sequence": "GCTTACGGGTCATAGGTTATAGCATGAATAGAAT", "PBM binding z-score": 6.22}
{"sequence": "TGAATAAGGTTAAAGATCAGGGAACGTGGCGTCG", "PBM binding z-score": 3.39}
